Rows were chosen to be rich in hits. Some 0.84% of all compounds tested hit in one or more screens of this group.
PPARg SRC2 recr: agonists of PPARg-SRC-2 recruitment, primary screen, biochemical, HTS; Peroxisome proliferator-activated receptor gamma (Homo sapiens), P37231; PPARgamma LBD-SRC-2 recruitment; activation, % at 8 µM; actives 0.34% (n = 200,000); AID 1032, 2008; in the data active = activation above about 22%
SRC3 TRFRET art: TR-FRET detection interference compounds, artefact control for PPARgamma SRC-3 recruitment agonists, biochemical, TR-FRET ratio | TR-FRET artefact counter-screen, PPARgamma/SRC-3 format; hits give high values | TR-FRET ratio at 8 µM | actives 0.39% (n = 99,000)
SRC2 TRFRET art: TR-FRET signal artefacts, primary screen, artefact control for PPARgamma SRC-2 agonist project, biochemical | actives 0.4% (n = 200,000) | TR-FRET ratio at 8 µM | TR-FRET artefact counter-screen; hits give high values
PPARg SRC-1 ag: PPARgamma agonists recruiting SRC-1 coactivator, primary screen, biochemical; Peroxisome proliferator-activated receptor gamma (Homo sapiens), P37231; PPARgamma-SRC-1 coactivator recruitment biochemical assay; activation, % at 8 µM; actives 0.41% (n = 200,000); AID 631, 2007; in the data active = activation above about 19%
SRC1 TRFRET art: TR-FRET detection interference compounds, primary screen, artefact control for PPARgamma SRC-1 recruitment agonists, biochemical, TR-FRET emission ratio. TR-FRET detection artefact counter-screen; hits give high values. TR-FRET ratio at 8 µM. actives 0.34% (n = 99,000). AID 1051, 2008; in the data active = TR-FRET ratio above about 2300
PPARg SRC3 recr: PPARgamma agonists recruiting SRC-3 coactivator, primary screen, biochemical; Peroxisome proliferator-activated receptor gamma (Homo sapiens), P37231; biochemical PPARgamma/SRC-3 coactivator recruitment assay; activation, % at 8 µM; actives 0.26% (n = 200,000); AID 731, 2007; in the data active = activation above about 23%
PPARg SRC2 conf: agonists of PPARgamma SRC-2 coactivator recruitment, confirmation, biochemical, HTS | shares compounds with PPARg SRC3 recr | activation, % at 8 µM | biochemical SRC-2 recruitment by PPARgamma | AID 1297, 2008 | actives 52% (n = 790); in the data active = activation above about 22%
PPARg SRC1 ag: PPARgamma agonists recruiting SRC-1 coactivator, confirmation, biochemical. actives 43% (n = 790). shares compounds with PPARg SRC3 recr. PPARgamma–SRC-1 coactivator recruitment biochemical assay. activation, % at 8 µM. AID 1300, 2008; in the data active = activation above about 20%
PPARg SRC3 conf: PPARgamma-driven SRC-3 coactivator recruitment agonists, confirmation, biochemical | shares compounds with PPARg SRC3 recr | biochemical PPARgamma-SRC-3 coactivator recruitment, agonist mode | activation, % at 8 µM | actives 29% (n = 790) | AID 1301, 2008; in the data active = activation above about 24%
Numbers stand for hits; 0 = inactive; - = no result shown. Rule as the data show it, unless noted: active = TR-FRET ratio above about 2000; inactive = the rest.

SMILES	PPARg SRC2 recr	SRC3 TRFRET art	SRC2 TRFRET art	PPARg SRC-1 ag	SRC1 TRFRET art	PPARg SRC3 recr	PPARg SRC2 conf	PPARg SRC1 ag	PPARg SRC3 conf
Fc1ccc(Nc2nc(N/N=C/c3ccco3)nc(N3CCCCC3)n2)cc1	0	0	0	0	0	0	-	-	-
CCn1c(=O)cc(SCC(=O)Nc2cccnc2)c2ccccc21	45	-	2082	19	-	27	31	20	0
CC(C)Cn1[nH]c2c3c(ccc2c1=O)C(=O)c1ccccc1C3=O	0	-	0	0	-	26.0	0	0	0
CCSc1ccccc1C(=O)N1CCN(Cc2ccc3c(c2)OCO3)CC1	0	-	0	0	-	0	-	-	-
CCn1c(=O)cc(SCC(=O)N2CCC(C)CC2)c2ccccc21	78.8	-	3414	77.1	-	108.3	43.8	28.6	29.0
Cc1ccc2cc(C#N)c(SCC(=O)NNC(=O)Cc3ccccc3)nc2c1	0	0	0	0	0	0	-	-	-
O=C(CCCCCn1c(=S)[nH]c2cc3c(cc2c1=O)OCO3)N1CCN(C(=O)c2ccco2)CC1	32	-	0	0	-	26	0	0	0
C=CCCCCCCCC(=O)OC	0	0	0	22	0	0	0	0	0
CCOC(=O)C1CCN(C(=O)CSc2cc(=O)n(CC)c3ccccc23)CC1	53.3	-	2661	44.0	-	61.9	39.7	26.9	27.2
CCN(CC)c1ccc(/C=C2\NC(=O)NC2=O)cc1	25	0	0	0	2555	0	0	0	0
CN(C)c1ccc(/C=C/C=C2/SC(=S)N(c3ccccc3)C2=O)cc1	0	-	0	20	-	0	30	21	0
COc1ccc(C(CC(=O)NCC(OC)OC)NS(=O)(=O)c2ccc(Cl)cc2)cc1 (stereo unspecified)	0	0	0	0	0	0	-	-	-
COc1ccc(C2N=C(N)N=C(N)N2c2ccccc2OC)cc1OC (stereo unspecified)	0	-	0	0	-	0	-	-	-
Cc1cc(NC(=O)CSc2nc(-c3ccccc3)nc3c2c(=O)n(C)c(=O)n3C)no1	0	0	0	0	0	0	-	-	-
CCOC(=O)CSc1cc(=O)n(C)c2cc(Cl)ccc12	68	-	3535	77	-	97	43	26	28
Cc1ccc(-c2csc3nnc(SCC(=O)Nc4cccc(C)n4)n23)cc1	0	-	0	21	-	0	0	0	0
O=C(Nc1nc(-c2cccs2)c(C(=O)C(F)(F)F)s1)c1ccco1	61	3363	3022	41	3540	37	37	22	25
O=C(CCSCc1ccccc1Cl)NC1CCCCC1	0	0	0	0	0	0	-	-	-
O=c1c(/C=N/OCc2ccc(Cl)cc2Cl)c[nH]n1-c1cccc(Cl)n1	0	0	2085	0	0	0	-	-	-
COc1ccc(/C=N/NC(=O)c2cccc(NC(C)=O)c2)c(C(=O)O)c1OC	0	0	0	0	0	0	-	-	-
COC(=O)c1ccc2c(=O)n(-c3ccccc3)c(=S)[nH]c2c1	0	0	0	0	0	0	-	-	-
CCOc1ccc(S(=O)(=O)N(C)c2ccc(OCC(=O)Nc3nc(-c4cc(OC)ccc4OC)cs3)cc2)cc1	26	2621	2453	25	2860	0	32	26	0
[2H]c1c([2H])c([2H])c(C(=O)c2sc(N3CCCCCC3)nc2-c2ccccc2)c([2H])c1[2H]	0	-	0	0	-	28	0	0	0
CSc1cnn(Cc2ccccc2)c(=O)c1SCc1ccccc1	29.7	0	0	0	2367	24.4	84.6	61.4	56.9
CS(=O)(=O)c1nc(-c2ccc(Br)cc2)cc(-c2ccccc2)c1C#N	0	-	2843	53	-	111	66	49	39
CCCC(=O)C1=C(O)C(C(=O)OC)C(C)(C)CC1=Nc1ccc(N)cc1 (stereo unspecified)	0	-	0	0	-	0	-	-	-
O=[N+]([O-])c1ccc(C2Nc3cccc4cccc(c34)N2)cc1	0	0	0	21	0	0	0	0	0
Cc1cc(C)nc(NS(=O)(=O)c2ccc(NC(=O)CSc3nc(-c4ccccc4)c(C#N)c(=O)[nH]3)cc2)n1	24	2218	2049	21	0	0	0	0	0

Screens as filed in PubChem.
